S16 F2sN tox: cytotoxicity in S16 Pmp22-F2sN Schwann cells; S16 Pmp22-F2sN Schwann cells viability, CellTiter-Glo, 24 h; Potency, µM (top dose mostly 57.5 µM), for the others: at the top dose activity change, negative = cytotoxicity, actives largely listed as cytotoxic; 43,000 compounds, 0.48% hits; further: nearly all actives have a fitted effect of over 65% in size
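CellTiter-Glo counter-screen, qHTS, 1536-well. Cells: S16(c9) Pmp22-F2sN, 500-1,000/well in DMEM + 10% FBS. Cpd 23 nL pin transfer, 24 h, 37C/5% CO2. Read: luminescence, CCD imager.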
p53null 39C tox: selectivity test: cytotoxicity in p53 null cells, nonpermissive temperature; H1299 p53-null (neo) cells, 39C, ATPlite viability, 24 h; Potency, µM (series often up to 46.1 µM), inactives show top-dose activity, negative = cell killing, hits mostly cytotoxic; 55,000 compounds, 0.97% hits;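 further: 0% = DMSO only and -100% = full killing by 100 µM tamoxifen; nearly all actives have a fitted effect of over 50% in size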
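H1299 lung cancer cells, p53-null (H1299-neo) or expressing p53 A138V (H1299-p53A138V), were plated overnight at 37C, then exposed to compounds at up to 46 uM for 24 hr at 39C. Viability was read by ATP-based luminescence.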
p53null 32C kill: kills p53 null cells at the permissive temperature | Potency, µM (highest dose often 46.1 µM), inactives show at the top dose activity change, negative = cytotoxicity, usual class: cytotoxic | H1299-neo p53 null cells, ATP luminescence, 24 h, 32C | 55,000 compounds, 0.62% hits;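 further: 0% = DMSO only and -100% = full killing by 100 µM tamoxifen; nearly all actives have a fitted effect of over 55% in size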
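H1299-neo (p53 null) cells, 600/well, treated 24 h at 32C with compound up to 46 uM; ATPlite luminescence viability, normalized to DMSO and 100 uM tamoxifen; AC50 by Hill fit.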
PMP22 txn: PMP22 gene transcription modulation; S16 Pmp22-F2sN Schwann cells (luciferase reporters placed in the Pmp22 gene), FLuc/NLuc coincidence luminescence, 24 h; Potency, µM (series often up to 57.5 µM), without a hit: at the top dose activity change, negative = inhibition, usual class: inhibitors; 43,000 compounds, 2% hits; active means clear falling dose curves in both reporters; inconclusive means both reporters move, but less clearly or upward; inactive means either reporter flat; the % is the NLuc reporter signal
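Rat S16 Pmp22-F2sN cells, 500-1,000/well in phenol red-free DMEM + 10% FBS, compound-treated 24 h (37C, 5% CO2). Luminescence: FLuc read, Stop&Glo added, NLuc read.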
mTORC1 inh: inhibitors of mTORC1 signaling in Tsc2-/- p53-/- MEF cells. Tsc2-/- p53-/- MEF, phospho-rpS6 immunofluorescence/PI, 24 h. Potency, µM (top dose mostly 38.3 µM), for the others: at the highest dose activity change, negative = inhibition, hits mostly inhibitors. 44,000 compounds, 0.78% hits. AID 493208;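 further: plate controls were DMSO for no effect and rapamycin for full effect; nearly all actives have a fitted effect of over 50% in size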
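Tsc2-/-, p53-/- MEFs (empty-vector stable line) in DMEM + 10% FBS were treated with compounds 24 h at 37 degree Celsius, fixed, and immunostained for phospho-rpS6 (Alexa-488) with propidium iodide counterstain. Laser-scanning cytometry gave % positive cells, normalized against 7.5 nM rapamycin and DMSO.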
Active calls of the source: *. This is a sample that favours compounds with a hit; in the whole collection about 3.2% have one here. Unless noted, the call rests on the fitted dose curve; in most records, active means well fitted curve in the direction sought with a large enough effect; inconclusive means small, poorly fitted or top-dose-only effect, or another doubt; inactive means no such curve, though single readings can be large; an effect the other way counts as inactive or inconclusive. Unless noted, on the % scale 0 is the no-effect control and ±100 the full control effect; potency means the concentration at half of the fitted maximal effect.

Screening CCOc1cc(CNC(=O)c2cc(-c3ccc(Cl)s3)nc3ccccc23)ccc1OC returned S16 F2sN tox 13.3%, p53null 39C tox -15.8%, p53null 32C kill 1.7%, PMP22 txn inconclusive and mTORC1 inh -1.3%.
Cc1ccc2sc(N(Cc3cccnc3)C(=O)CCS(=O)(=O)c3ccccc3)nc2c1C was read as S16 F2sN tox inconclusive, p53null 39C tox 4.8%, p53null 32C kill -11.0%, PMP22 txn inconclusive and mTORC1 inh -4.3%.
`COC(=O)c1c(C)oc2ccc(N(C(=O)Oc3ccccc3)S(=O)(=O)c3ccc(C(C)(C)C)cc3)cc12` gave S16 F2sN tox -20.6%, p53null 39C tox 30.7%, p53null 32C kill 15.4%, PMP22 txn 6.58µM* and mTORC1 inh 4.8%.
Screening Cc1ccc2scc(N3CCC(C)CC3)c(=O)c2c1 returned S16 F2sN tox -1.1%, p53null 39C tox 20µM*, p53null 32C kill inconclusive, PMP22 txn inconclusive and mTORC1 inh 4.4%.
`COc1ccc(CSc2nc3ncccc3[nH]2)cc1` gave S16 F2sN tox -2.4%, p53null 39C tox 11.2µM*, p53null 32C kill 11.2µM*, PMP22 txn 17.6% and mTORC1 inh 2.9%.
`O=C(NC1(C(F)(F)F)C(=O)Nc2c1c(=O)[nH]c(=O)n2CCc1ccccc1)c1ccc(Cl)cc1Cl` (configuration not stated) gave S16 F2sN tox 0.2%, p53null 39C tox -6.6%, p53null 32C kill -6.3%, PMP22 txn 3.5% and mTORC1 inh 2.9%.
COc1ccccc1Nc1c2c(nc3ccc(NC(=O)c4ccc(OC)c(OC)c4)cc13)CCCC2 was read as S16 F2sN tox inconclusive, p53null 39C tox 22.4µM*, p53null 32C kill inconclusive, PMP22 txn inconclusive and mTORC1 inh inconclusive.
For Cc1ccc(/C=C/C(=O)Nc2ccccc2C(N)=O)o1 the results were S16 F2sN tox inconclusive, p53null 39C tox 10µM*, p53null 32C kill 12.6µM*, PMP22 txn -6.1% and mTORC1 inh -0.9%.
Cc1cc(C)cc(NC(=O)c2cccc3c2C(=O)N(C2CCCCC2)C3)c1 was read as S16 F2sN tox 17.3%, p53null 39C tox -1.8%, p53null 32C kill -2.0%, PMP22 txn 0.7% and mTORC1 inh -5.8%.
`Cc1nc2ccc(S(=O)(=O)CCC(=O)Nc3ccc(Cl)cc3)cc2s1` gave S16 F2sN tox -6.6%, p53null 39C tox -8.4%, p53null 32C kill 1.0%, PMP22 txn 6.1% and mTORC1 inh -18.3%.
Screening COc1ccc2cc(CNc3ccccc3)c(=O)n(CC(=O)Nc3ccc(C)cc3C)c2c1 returned S16 F2sN tox -11.3%, p53null 39C tox 11.6%, p53null 32C kill 9.3%, PMP22 txn -17.6% and mTORC1 inh 7.36µM*.
For COc1c(C)cc(NS(=O)(=O)c2ccc3c(c2)OCCO3)cc1C the results were S16 F2sN tox -20.2%, p53null 39C tox 4.9%, p53null 32C kill 14.5%, PMP22 txn inconclusive and mTORC1 inh -12.1%.
`Cc1ccc(OCC(O)Cn2c(=N)n(CCN3CCCCC3)c3ccccc32)cc1` (configuration not stated) gave S16 F2sN tox inconclusive, p53null 39C tox 12.6µM*, p53null 32C kill -3.5% and PMP22 txn inconclusive.
`Cc1cc(C)cc(OCCOCCn2c(-c3ccc(Cl)cc3)nc3ccccc3c2=O)c1` gave p53null 39C tox 18.6%, p53null 32C kill -2.1% and mTORC1 inh inconclusive.
Cc1ccc(C(=O)Nc2ccccc2C(=O)O)cc1S(=O)(=O)N1CCCCCC1 was read as S16 F2sN tox 8.4%, p53null 39C tox 10µM*, p53null 32C kill 5.01µM*, PMP22 txn -29.8% and mTORC1 inh 6.3%.
`O=S(=O)(Nc1cccc(-c2ccc(N3CCCCC3)nn2)c1)c1ccc(Cl)s1` gave p53null 39C tox 10µM*, p53null 32C kill 15.8µM* and mTORC1 inh 1.7%.
For CCOc1ccccc1NC(=O)Cn1c(=O)n(CC(=O)NCc2ccccc2Cl)c(=O)c2sccc21 the results were S16 F2sN tox 28.2µM*, p53null 39C tox inconclusive, p53null 32C kill -0.4%, PMP22 txn inconclusive and mTORC1 inh -3.5%.

From PubChem BioAssay
